From PubChem BioAssay
Rows were chosen to be rich in hits. Some 4.1% of all compounds tested hit in one or more screens of this group.
hcDAF-12 act = H. contortus DAF-12 nuclear receptor activators, primary screen, cell-based, luminescence, HEK293, lit1-tk-luc reporter; HEK293 hcDAF-12 lit1-tk-luc reporter; 0% DMSO, 100% Δ7-dafachronic acid; AID 652067, 2013; activation, % at 6.8 µM; 1.4% of 370,000 active;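 active means activation above the mean of all tested compounds plus 3 SD, cut at about 5.5% in these data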;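 further: 100% = response to 3 µM Δ7-dafachronic acid high control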
DAX1 inh-1 = DAX1 (NR0B1) inhibitors on StAR promoter, primary screen, cell-based, luminescence, SF-1 (NR5A1), full-length DAX-1 | 1.1% of 370,000 active | HEK293T StAR-luciferase reporter, SF-1/DAX-1 repression relief | inhibition, % at 6.8 µM;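 active means inhibition above the mean over all tested compounds plus 3 SD, cut at about 3.6% in these data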;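 further: 0% = DAX-1 cells with DMSO and 100% = cells lacking DAX-1 with DMSO; higher inhibition means more luminescence from relief of DAX-1 repression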
DAX1 inh-2 = DAX1 (NR0B1) inhibitors, primary screen, cell-based, HEK293, Gal4-DAX1, luciferase luminescence; Nuclear receptor subfamily 0 group B member 1 (Homo sapiens), P51843; 0.99% of 340,000 active; inhibition, % at 6.75 µM; AID 504766, 2011; HEK293 Gal4-DAX1 luciferase reporter;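 active means inhibition above the mean over all tested compounds plus 3 SD, cut at about 4.2% in these data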;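 further: 0% = DAX1-transfected cells with DMSO and 100% = empty-vector control cells with DMSO; inhibition shows as a rise in luminescence from relieved DAX1 repression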
Target sequence (P51843 207-470 limits assumed): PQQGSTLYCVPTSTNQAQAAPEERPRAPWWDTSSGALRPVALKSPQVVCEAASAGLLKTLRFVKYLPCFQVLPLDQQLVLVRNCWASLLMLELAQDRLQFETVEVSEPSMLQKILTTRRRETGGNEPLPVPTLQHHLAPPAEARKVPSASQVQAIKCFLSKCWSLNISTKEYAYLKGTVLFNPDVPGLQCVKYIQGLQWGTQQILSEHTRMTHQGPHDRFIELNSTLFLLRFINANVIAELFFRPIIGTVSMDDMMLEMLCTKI
ssDAF12 agonist = S. stercoralis DAF-12 nuclear receptor activators, primary screen, cell-based, luminescence, HEK293, GRIP1 co-expression, lit1-tk-luc; Nuclear hormone receptor DAF-12 (Strongyloides stercoralis); HEK293 ssDAF-12/GRIP1 lit1-tk-luc reporter; % of 3 µM dafachronic acid response; activation, % at 6.8 µM; 1% of 370,000 active; AID 652126, 2013;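 active means activation above the mean over all tested compounds plus 3 SD, cut at about 0.9% in these data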;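 further: 0% = DMSO-only wells and 100% = 3 µM delta7-dafachronic acid wells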
hgDAF-12 ag = H. glycines DAF-12 receptor agonists, primary screen, cell-based, luminescence, HEK293, GAL4 fusion, UAS-luciferase; HEK293 GAL4-hgDAF12 UAS-luciferase reporter, agonist luminescence; normalized to butyrate control; activation, % at 6.8 µM; Nuclear hormone receptor DAF-12 (Heterodera glycines), GAL4 fusion; 1.8% of 370,000 active; AID 687014, 2013;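 active means activation above a cutoff set at the mean of all screened compounds plus 3 SD, cut at about 10% in these data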;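 further: 0% = DMSO wells and 100% = sodium butyrate wells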
LXRb hcDAF ctr = LXR agonists, Gal4 luciferase reporter, confirmation, counter-screen for hcDAF-12 agonist project, cell-based, luminescence, HEK293, H. contortus campaign; HEK293 Gal4-LXR tk-luc reporter, 24 h; normalized: DMSO 0%, positive control 100%; shares compounds with hcDAF-12 act; 3,400 tested, under 10 active; activation, % at 6.8 µM; AID 743027, 2013;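 active means mean percent activation of the reporter above a cutoff set as the average over tested compounds plus their standard deviation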
hcDAF12 ag = H. contortus DAF-12 receptor agonists, confirmation, cell-based, luminescence, HEK293, lit1-tk-luc, triplicate | shares compounds with hcDAF-12 act | HEK293 hcDAF-12 lit1-tk-luc reporter; % of Δ7-dafachronic acid response | activation, % at 6.8 µM | 61% of 3,400 active | AID 743032, 2013;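 active means mean activation across triplicate tests above the threshold derived from the earlier primary screen, cut at about 5.5% in these data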;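 further: 0% = DMSO only wells and 100% = 3 µM Δ7-dafachronic acid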
* marks the source's active call; other numbers are inactive results; nt = no result shown.

SMILES	hcDAF-12 act	DAX1 inh-1	DAX1 inh-2	ssDAF12 agonist	hgDAF-12 ag	LXRb hcDAF ctr	hcDAF12 ag
Cn1c(C(C#N)C(=O)c2ccco2)nc2ccccc21 (stereo not given)	7.2*	2	1	1	4	0	9.6*
O=C(c1ccc(-c2ccc([N+](=O)[O-])cc2)o1)N1CCCCC1	8.4*	2	4	-1	17*	1	5
CN(c1ccccc1)c1ccc(/C=N/N2CCOCC2)cc1	7.0*	2	5.8*	-1	11*	1	5.9*
COc1ccc(OC)c(NC(=O)COC(=O)c2n[nH]c3ccccc23)c1	0	0	-1	-1	0	nt	nt
Cc1c(Br)cccc1NC(=O)c1sccc1-n1cccc1	-1	-1	-1	-1	0	nt	nt
O=C(NC(=S)N1CCCc2ccccc21)c1ccc(Cl)cc1	7.9*	1	2	0	4	0	9.2*
C/C(=N\Nc1nc(C(C)(C)C)cs1)c1ccccc1	7.0*	1	6.6*	2.2*	13*	1	8.6*
COC(=O)[C@@]12CCCCC3=C1N(CCC3)C(=O)[C@H]2CC(=O)NCC1CCCCC1	1	-1	nt	-1	8	nt	nt
O=C(CNC(=O)c1ccccc1)OCc1nc2ccccc2s1	7.5*	0	1	1.0*	8	0	6.4*
O=C(c1ccccc1)N1CCC2CCN(CCc3ccccc3)CC21 (stereo not given)	1	1	nt	-1	-3	nt	nt
CC(C)=NNc1nc(-c2ccccc2)cs1	7.2*	0	2	0	5	0	2
Cc1ccc2nc(-c3ccc(N)cc3)sc2c1	11*	4.2*	nt	1.6*	9	2	13*
O=C(CCCOc1ccc(Cl)cc1Cl)N1CCCc2ccccc21	0	0	-1	-1	-2	nt	nt
O=C(/C(=C(\[O-])c1ccccc1)[n+]1ccc2ccccc2c1)c1ccc([N+](=O)[O-])cc1	5	0	0	0	1	nt	nt
CN1C(=O)[C@@]2(O[C@H]3C=CC=CN3C3=C2C(=O)CCC3)c2cc([N+](=O)[O-])ccc21	3	-1	nt	0	1	nt	nt
Cc1sc2c(c1C)CN(C(C)(C)C)CN2C(=O)c1ccccc1	6.8*	1	1	1	9	0	6.4*
O[C@@H]1CN(CC2CCCCC2)[C@@H](c2ccccc2)C[C@H]1n1cc(C2CC2)nn1	0	1	2	0	-3	nt	nt
CCN(CC)C(=O)CSc1nnc(-c2ccc(C(C)(C)C)cc2)n1Cc1ccco1	-3	-2	nt	-2	2	nt	nt
COc1ccccc1-c1nc(SCc2ccccn2)n[nH]1	6.9*	2	4.9*	1	8	0	9.0*
FC(F)(F)c1ccc(Oc2ccccc2Cl)nc1	0	0	1	-2	2	nt	nt
COc1cccc(/C=C2\CC3(OC(=O)c4ccc(Cl)cc4)CCCN2C3)c1 (stereo not given)	3	0	nt	0	3	nt	nt
CC(=O)C1=C(O)C(=O)OC1c1ccc(C)cc1 (stereo not given)	-1	0	3	-1	-3	nt	nt
C/C(CC(=O)Nc1ccc(Cl)c(C(F)(F)F)c1)=N\NC(=O)c1ccccc1O	10*	0	-2	1.4*	10	0	1
Cc1ccc(-c2nnc(-c3cccc4ccccc34)o2)cc1	7.6*	1	-1	1.2*	7	2	21*
CCN(CC)C(=O)CC[C@@H]1CC[C@]2(CCCN(Cc3cccs3)C2)O1	0	0	nt	0	4	nt	nt
SMILES	hcDAF-12 act	DAX1 inh-1	DAX1 inh-2	ssDAF12 agonist	hgDAF-12 ag	LXRb hcDAF ctr	hcDAF12 ag
CCOC(=O)Cn1cc(CN2C(C(=O)OC)CN(Cc3ccccc3)CCS2(=O)=O)nn1 (stereo not given)	2	0	nt	0	0	nt	nt
Nc1ccc(N=Nc2ccccc2)c2ccccc12	8.2*	0	1	1	1	0	5
CCC(CC)C(=O)Nc1cccc(/C(C)=N\NC(=O)c2ccc(C)s2)c1	0	0	1	-1	2	nt	nt
COC(=O)C1CN(Cc2cn(Cc3ccc(OC)cc3)nn2)CCS(=O)(=O)N1Cc1ccccc1 (stereo not given)	-2	-2	nt	-2	-2	nt	nt
Cc1c(C#N)c(=O)c(-[n+]2ccccc2)c([S-])n1-c1ccc(Cl)cc1	7.3*	1	3	-2	2	0	0
N#C/C(=C\Nc1ccc2cn[nH]c2c1)c1nc(-c2ccc(Cl)cc2)cs1	7.3*	0	2	0	2	-1	3
Cc1ccc(Cc2c(-c3ccccc3)nc3c4ccccc4ccn23)cc1	4	-1	nt	0	-1	nt	nt
Clc1ccc(OCCCCN2CCc3ccccc3C2)cc1	10*	0	-1	0	8	0	3
O=C(NC1CCN(Cc2ccccc2)CC1)c1ccccc1	0	0	2	-1	-3	nt	nt
Cc1ccc(N/N=C(\C#N)C(=N)N2CCCCC2)cc1	6.9*	3	7.4*	1.2*	19*	2	11*
C=CCN(C(=O)[C@@H](C1CC1)[C@@H](O)c1ccc2ccccc2c1)c1ccccc1	-2	-2	nt	-1	5	nt	nt
COC(=O)[C@]12C[C@H](CC(=O)N3CCOCC3)C(=O)N(CCC3=CCCCC3)C1=C[C@H](C(C)(C)C)O[C@@H]2C	-1	0	nt	-1	1	nt	nt
Cc1cccc(NC(=O)Nc2ccc(Br)cc2)n1	7.6*	0	4	1.3*	6	1	6.2*
Cc1nnc(NC(=O)c2ccc(N3CCCC3=O)cc2)s1	2	3	1	0	9	nt	nt
C#CCN(CC=C)Cc1ccc(OC)cc1OC	0	0	nt	-1	-4	nt	nt
O=S(=O)(Nc1nc2ccccc2nc1N1CCN(c2ccccc2)CC1)c1ccc(F)cc1	8.3*	0	-1	1	0	0	5
c1ccc(CSc2cc3ccccc3[nH]2)cc1	10*	1	2	1	9	1	11*
O=C(NCc1ccccc1Cl)c1ccc2ccccc2n1	7.7*	0	0	1.1*	11*	1	9.1*
